# Assay results as given in the supplement of paper PMC8728848.
# About 410 targets per protein were measured; listed, in parts, are those with the strongest signals and a random draw of the rest.
# Legend:
# Experiment in all cases: glycan array binding signal (z-score within array); higher = stronger binding
# Details in all cases: glycan notation: IUPAC condensed, linker removed
# [1] = target: Fuc(a1-2)Gal(b1-3)GalNAc(b1-4)[Neu5Ac(a2-3)]Gal(b1-4)Glc
# Method in brief: (§1)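 Arrays were curated from the Consortium for Functional Glycomics database, 3228 in total, and kept only where the protein sequence was available. Binding is expressed as a within-array Z-score. This score was averaged across arrays of the same protein sequence at different concentrations or buffers and across linkers, and negative values can be read as non-binding.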
# [2] = target: Fuc(a1-2)Gal(b1-3)GlcNAc6S
# Method in brief: as §1
# [3] = target: Fuc(a1-2)Gal(b1-3)[Fuc(a1-4)]GlcNAc(b1-2)Man(a1-3)[Fuc(a1-2)Gal(b1-3)[Fuc(a1-4)]GlcNAc(b1-2)Man(a1-6)]Man(b1-4)GlcNAc(b1-4)GlcNAc
# Method in brief: as §1
# [4] = target: Fuc(a1-2)[Gal(a1-3)]Gal(b1-3)GlcNAc
# Method in brief: as §1
# [5] = target: Fuc(a1-2)[Gal(a1-3)]Gal(b1-4)[Fuc(a1-3)]GlcNAc(b1-3)GalNAc
# Method in brief: as §1
# [6] = target: Fuc(a1-2)[GalNAc(a1-4)]Gal(b1-4)GlcNAc
# Method in brief: as §1
# [7] = target: Fuc(a1-3)[Gal(b1-4)]GlcNAc(b1-2)Man(a1-3)[Fuc(a1-3)[Gal(b1-4)]GlcNAc(b1-2)Man(a1-6)]Man(b1-4)GlcNAc(b1-4)[Fuc(a1-6)]GlcNAc
# Method in brief: as §1
# [8] = target: Fuc(a1-3)[Gal3S(b1-4)]GlcNAc6S
# Method in brief: as §1
# [9] = target: Gal(a1-3)Gal(b1-4)[Fuc(a1-3)]GlcNAc(b1-2)Man(a1-3)[Gal(a1-3)Gal(b1-4)[Fuc(a1-3)]GlcNAc(b1-2)Man(a1-6)]Man(b1-4)GlcNAc(b1-4)GlcNAc
# Method in brief: as §1
# [10] = target: Gal(a1-4)Gal(b1-4)GlcNAc(b1-3)Gal(b1-4)Glc
# Method in brief: as §1
# [11] = target: Gal(b1-3)Gal(b1-4)GlcNAc(b1-2)Man(a1-3)[Gal(b1-3)Gal(b1-4)GlcNAc(b1-2)Man(a1-6)]Man(b1-4)GlcNAc(b1-4)GlcNAc
# Method in brief: as §1
# [12] = target: Gal(b1-4)GlcNAc(b1-2)Man(a1-3)Man(b1-4)GlcNAc(b1-4)GlcNAc
# Method in brief: as §1
# [13] = target: Gal(b1-4)GlcNAc(b1-2)Man(a1-3)[Gal(b1-4)GlcNAc(b1-2)][GlcNAc(b1-4)]Man(b1-4)GlcNAc(b1-4)GlcNAc
# Method in brief: as §1
# [14] = target: Gal(b1-4)GlcNAc(b1-2)Man(a1-3)[Man(a1-6)]Man(b1-4)GlcNAc(b1-4)GlcNAc
# Method in brief: as §1
# [15] = target: Gal(b1-4)GlcNAc(b1-2)Man(a1-6)[Man(a1-3)]Man(b1-4)GlcNAc(b1-4)GlcNAc
# Method in brief: as §1
# [16] = target: Gal(b1-4)GlcNAc(b1-2)[Gal(b1-4)GlcNAc(b1-6)]Man(a1-6)[Gal(b1-4)GlcNAc(b1-2)Man(a1-3)]Man(b1-4)GlcNAc(b1-4)[Fuc(a1-6)]GlcNAc
# Method in brief: as §1
# Gal(b1-6)Gal = target: Gal(b1-6)Gal
# Method in brief: as §1
# Gal3S6S(b1-4)GlcNAc6S = target: Gal3S6S(b1-4)GlcNAc6S
# Method in brief: as §1
# Gal6S(b1-3)GlcNAc = target: Gal6S(b1-3)GlcNAc
# Method in brief: as §1
# Gal6S(b1-4)GlcNAc6S = target: Gal6S(b1-4)GlcNAc6S
# Method in brief: as §1
# GalNAc(b1-3)GalNAc = target: GalNAc(b1-3)GalNAc
# Method in brief: as §1
# GlcA(b1-3)Gal = target: GlcA(b1-3)Gal
# Method in brief: as §1
# [17] = target: GlcNAc(a1-4)Gal(b1-4)GlcNAc
# Method in brief: as §1
# [18] = target: GlcNAc(a1-4)Gal(b1-4)GlcNAc(b1-3)Gal(b1-4)GlcNAc(b1-3)Gal(b1-4)GlcNAc
# Method in brief: as §1
# [19] = target: GlcNAc(b1-4)GlcNAc(b1-4)GlcNAc(b1-4)GlcNAc(b1-4)GlcNAc
# Method in brief: as §1
# [20] = target: Man(a1-2)Man(a1-3)[Man(a1-2)Man(a1-6)]Man(a1-6)[Man(a1-2)Man(a1-2)Man(a1-3)]Man
# Method in brief: as §1
# [21] = target: Man(a1-3)[Man(a1-6)]Man(a1-6)[Man(a1-2)Man(a1-3)]Man(b1-4)GlcNAc(b1-4)GlcNAc
# Method in brief: as §1
# [22] = target: Man(a1-3)[Man(a1-6)]Man(b1-4)GlcNAc(b1-4)GlcNAc
# Method in brief: as §1
# [23] = target: Man(a1-3)[Man(a1-6)]Man(b1-4)GlcNAc(b1-4)[Fuc(a1-6)]GlcNAc
# Method in brief: as §1
# [24] = target: Neu5Ac(a2-3)Gal(b1-3)GlcNAc(b1-3)Gal(b1-3)GlcNAc
# Method in brief: as §1
# [25] = target: Neu5Ac(a2-3)Gal(b1-3)GlcNAc(b1-6)GalNAc
# Method in brief: as §1
# [26] = target: Neu5Ac(a2-3)Gal(b1-4)GlcNAc(b1-2)Man(a1-3)[Neu5Ac(a2-6)Gal(b1-4)GlcNAc(b1-2)Man(a1-6)]Man(b1-4)GlcNAc(b1-4)GlcNAc
# Method in brief: as §1
# [27] = target: Neu5Ac(a2-3)Gal(b1-4)GlcNAc(b1-3)Gal(b1-3)GlcNAc
# Method in brief: as §1
# [28] = target: Neu5Ac(a2-3)Gal(b1-4)GlcNAc(b1-3)Gal(b1-4)GlcNAc(b1-3)Gal(b1-4)GlcNAc
# Method in brief: as §1
# [29] = target: Neu5Ac(a2-6)Gal(b1-4)GlcNAc(b1-2)Man(a1-3)Man(b1-4)GlcNAc(b1-4)GlcNAc
# Method in brief: as §1
# [30] = target: Neu5Ac(a2-6)Gal(b1-4)GlcNAc(b1-2)Man(a1-6)[Gal(b1-4)GlcNAc(b1-2)Man(a1-3)]Man(b1-4)GlcNAc(b1-4)GlcNAc
# Method in brief: as §1
# [31] = target: Neu5Ac(a2-6)Gal(b1-4)GlcNAc(b1-2)Man(a1-6)[Man(a1-3)]Man(b1-4)GlcNAc(b1-4)GlcNAc
# Method in brief: as §1
# [32] = target: Neu5Ac(a2-8)Neu5Ac(a2-8)Neu5Ac(a2-3)Gal(b1-4)Glc
# Method in brief: as §1
binder,measurement,setting,value
Morniga (Morus nigra) (protein) MAGTSTNTQTTGTSQTVEVGLWGGPGGNAWDDGSYTGIREINLSHGDAIGAFSVIYDLNGQPFTGPTHPGNEPSFKTVKITLDFPNEFLVSVSGYTGVLPRLATGKDVIRSLTFKTNKKTYGPYGKEEGTPFSLPIENGLIVGFKGRSGFVVDAIGVHLS,glycan array binding signal (z-score),[1],-0.335
same,glycan array binding signal (z-score),[2],-0.321
same,glycan array binding signal (z-score),[3],-0.19
same,glycan array binding signal (z-score),[4],-0.332
same,glycan array binding signal (z-score),[5],-0.329
same,glycan array binding signal (z-score),[6],-0.34
same,glycan array binding signal (z-score),[7],-0.304
same,glycan array binding signal (z-score),[8],-0.324
same,glycan array binding signal (z-score),[9],0.347
same,glycan array binding signal (z-score),[10],-0.341
same,glycan array binding signal (z-score),[11],4.04
same,glycan array binding signal (z-score),[12],4.3
same,glycan array binding signal (z-score),[13],1.41
same,glycan array binding signal (z-score),[14],4.49
same,glycan array binding signal (z-score),[15],4.24
same,glycan array binding signal (z-score),[16],1.6
same,glycan array binding signal (z-score),Gal(b1-6)Gal,-0.326
same,glycan array binding signal (z-score),Gal3S6S(b1-4)GlcNAc6S,-0.316
same,glycan array binding signal (z-score),Gal6S(b1-3)GlcNAc,-0.338
same,glycan array binding signal (z-score),Gal6S(b1-4)GlcNAc6S,-0.337
same,glycan array binding signal (z-score),GalNAc(b1-3)GalNAc,-0.327
same,glycan array binding signal (z-score),GlcA(b1-3)Gal,-0.333
same,glycan array binding signal (z-score),[17],-0.296
same,glycan array binding signal (z-score),[18],-0.327
same,glycan array binding signal (z-score),[19],-0.335
same,glycan array binding signal (z-score),[20],-0.327
same,glycan array binding signal (z-score),[21],4.19
same,glycan array binding signal (z-score),[22],5.03
same,glycan array binding signal (z-score),[23],4.02
same,glycan array binding signal (z-score),[24],-0.332
same,glycan array binding signal (z-score),[25],-0.299
same,glycan array binding signal (z-score),[26],2.56
same,glycan array binding signal (z-score),[27],-0.325
same,glycan array binding signal (z-score),[28],-0.342
same,glycan array binding signal (z-score),[29],3.66
same,glycan array binding signal (z-score),[30],3.24
same,glycan array binding signal (z-score),[31],4.66
same,glycan array binding signal (z-score),[32],-0.334
